# Experimental data as given in the supplement of paper PMC6555819.
# Legend:
# Experiment in all cases: PBM binding z-score (relative to random genomic background probes); higher = stronger binding; sequences stand for … in GC…GCGATTGACAGCGTAGAATGAAGG
# [1] = test system: FXR:RXRa (NR concentration 270 nM, RXRa partner concentration 90 nM)
# How it was run: (§1)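 Probes were double-stranded and carried 34-nt variable regions with direct-repeat seeds, single-nucleotide variants, half-site ablations and random human genomic background sequences, printed on custom Agilent 4×180K protein-binding microarrays. Arrays were incubated 1 h with ligand-free nuclear receptor dimers in PBS pH 7.4, 2% milk, 0.02% Triton X-100, 1 mM DTT, 0.2 mg/mL BSA and 0.4 mg/ml salmon testes DNA. Antibodies against each partner (one per run) detected binding, and scanned fluorescence was regression-normalized. Binding z-scores use the random background probes as reference.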
# [2] = test system: LXRa:RXRa (NR concentration 270 nM, RXRa partner concentration 90 nM)
# How it was run: as §1
# [3] = test system: LXRa homodimer (NR concentration 270 nM)
# How it was run: as §1
# [4] = test system: LXRb:RXRa (NR concentration 270 nM, RXRa partner concentration 90 nM)
# How it was run: as §1
# [5] = test system: LXRb homodimer (NR concentration 270 nM)
# How it was run: as §1
# [6] = test system: PPARa:RXRa (NR concentration 270 nM, RXRa partner concentration 90 nM)
# How it was run: as §1
# [7] = test system: PPARg:RXRa (NR concentration 180 nM, RXRa partner concentration 90 nM)
# How it was run: as §1
# [8] = test system: PPARg:RXRa 270nM:90nM, anti-RXR (NR concentration 270 nM, RXRa partner concentration 90 nM)
# How it was run: as §1
# [9] = test system: PPARg:RXRa 30nM:10nM, anti-RXR (NR concentration 30 nM, RXRa partner concentration 10 nM)
# How it was run: as §1
# [10] = test system: PPARg:RXRa 90nM:30nM, anti-RXR (NR concentration 90 nM, RXRa partner concentration 30 nM)
# How it was run: as §1
# [11] = test system: PPARg:RXRa DBDmut IVT, anti-RXR (DBD mutation: RXRa K156A/R161A, NR concentration 270 nM, RXRa partner concentration 90 nM)
# How it was run: as §1
# [12] = test system: PPARg:RXRa IVT, anti-PPARg (NR concentration 270 nM, RXRa partner concentration 90 nM)
# How it was run: as §1
# [13] = test system: PPARg DBDmut:RXRa IVT, anti-PPARg (DBD mutation: PPARg1 K132A/R137A, NR concentration 270 nM, RXRa partner concentration 90 nM)
# How it was run: as §1
# [14] = test system: PPARg DBDmut IVT, anti-PPARg (DBD mutation: PPARg1 K132A/R137A, NR concentration 270 nM)
# How it was run: as §1
# [15] = test system: PPARg homodimer (NR concentration 180 nM)
# How it was run: as §1
# [16] = test system: PXR:RXRa (NR concentration 270 nM, RXRa partner concentration 90 nM)
# How it was run: as §1
# [17] = test system: PXR homodimer (NR concentration 270 nM)
# How it was run: as §1
# [18] = test system: RARa:RXR (NR concentration 270 nM, RXRa partner concentration 90 nM)
# How it was run: as §1
# [19] = test system: RARa homodimer (NR concentration 270 nM)
# How it was run: as §1
# [20] = test system: RARb:RXRa (NR concentration 270 nM, RXRa partner concentration 90 nM)
# How it was run: as §1
Sequence,PBM binding z-score [1],PBM binding z-score [2],PBM binding z-score [3],PBM binding z-score [4],PBM binding z-score [5],PBM binding z-score [6],PBM binding z-score [7],PBM binding z-score [8],PBM binding z-score [9],PBM binding z-score [10],PBM binding z-score [11],PBM binding z-score [12],PBM binding z-score [13],PBM binding z-score [14],PBM binding z-score [15],PBM binding z-score [16],PBM binding z-score [17],PBM binding z-score [18],PBM binding z-score [19],PBM binding z-score [20]
CGTCCAAGGTCAAAGCTCAGTGAAGAGATGACGG,7.32,5.36,0.938,3.83,0.937,5.37,4.98,5.4,2.13,4.12,3.54,3.35,0.259,-0.242,3.06,3.96,0.865,4.6,1.16,5.14
GATACAGGGTCAGCTAGAGGCCTGAGTATGGAAA,4.07,2.14,-0.546,1.75,-0.639,4.25,3.02,2.86,0.545,1.56,1.41,1.85,-0.274,-0.805,1.14,1.73,-0.266,2.75,-0.534,3.74
GCGACTGGGGCAAACCAGGTTACCATAAGGTTGG,0.393,0.174,-0.329,0.0865,-0.736,1.37,1.43,1.51,-0.386,0.602,4.47,3.82,-1.05,-0.639,-0.0869,0.736,-0.522,0.63,-0.483,0.961
TCTCGGAGGACACGAAAGTCAGAGCTTTCCAGAG,0.434,-0.603,-0.708,-0.456,-1.24,0.0493,-0.000671,0.487,2.23,1.24,1.13,0.191,-0.706,-0.594,-0.882,-0.408,-0.694,-0.237,-0.903,1.28
AGTCAAAGTTCAGTACGAGGTAACGTAAAGCACG,3.32,3.34,1.28,1.83,0.584,2.76,3.76,4.15,1.8,2.93,-0.11,1.83,0.68,0.981,1.69,3.02,1.72,2.35,1.06,4.11
ATCTCTAGGTAACAAGTTCAGCGAAAGAGAGGAC,0.684,0.959,0.732,0.934,1.33,2.01,1.88,2.43,0.884,2.22,3.7,2.88,1.31,2.15,1.32,1.9,1.83,1.15,1.27,1.81
ATATGTAGGTTAGCTGGGGTCGTTCAGACTAGGC,1.41,3.09,0.399,2.71,0.5,3.82,3.96,3.57,1.33,2.73,6.38,6.16,1.24,1.41,0.751,4.69,1.3,2.76,0.512,1.51
AGTCAAAGTTCAGGACAAGGTAACGTAAAGCACG,4.6,3.97,1.69,2.19,0.548,3.47,4.97,4.95,2.16,4.11,-0.163,2.21,1.02,0.792,2.91,3.12,1.58,3.09,1.2,4.38
ATTCAAAGTTCATCTAGGTAACGTAAGATATGCT,6.71,6.24,6.17,3.99,2.84,4.52,4.18,4.51,1.84,3.39,0.894,2.97,2.38,1.91,2.88,4.96,7.34,3.44,1.89,4.93
ATATGTAGGTTAAGGGTCATACAGGTTGGTTCGC,4.79,4.61,2.43,4.61,1.28,6.57,12.1,10.2,9.63,12.5,7.57,7.96,4.09,2.15,4.5,5.37,1.88,6.2,2.6,3.76
TCTGCTAGGTCAACGATCGTCAGCTAATCTGCTA,2.97,2.19,-0.465,1.24,-0.245,3.11,2.49,3.26,1.96,2.76,4.39,4.24,-0.071,-0.625,0.478,0.836,-0.972,1.79,-1.13,3.96
GGAACGAGGGAAAGTTGATAGCAGAGTTTGATGG,-0.31,-0.575,-0.354,-0.799,-0.711,-0.252,0.626,0.9,0.276,0.845,0.0988,-0.37,-0.287,-0.305,0.398,-0.176,0.056,-0.338,-0.00431,-0.247
TCTCGGAGGACACGATAGGTCAGAGCTCGACATC,1.07,1.92,0.208,0.643,-0.585,1.5,0.595,1.43,2.09,1.52,1.4,0.606,-0.736,-0.55,0.932,0.843,-0.337,1.59,-0.7,2.66
AGAAAGAGGGCACGCTGAGTTGATAGCAGAGTAG,1.1,1.24,-0.317,0.624,-0.685,2.59,1.83,1.95,0.315,1.09,3.25,3.07,0.171,-0.413,0.723,1.85,-0.108,1.27,-0.166,2.74
TCTCGGACGACACGAAAGGTCAGAGCTCGACATC,2.91,3.74,2.39,3.3,0.313,3.69,1.12,2.86,2.84,2.66,1.5,1.09,-0.234,0.0466,3.29,3.8,0.286,4.66,2.43,3.86
